Screening results from PubChem BioAssay.
HT1080 IDH1KD tx = qHTS for induction of synthetic lethality in tumor cells producing 2HG: qHTS for the HT-1080-IDH1KD cell line; HT-1080 IDH1 knockdown viability, ATP luminescence, 48 h; Potency, µM (top dose mostly 46.1 µM), for the others: top-dose activity, negative = toxicity, usual class: cytotoxic; hit rate 2% among 360,000; AID 686971, 2013;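 further: 0% = DMSO wells and -100% = cell-free medium wells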
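Using the IDH1-knockdown HT-1080 line run in the same batch and compound series as the NT line, viability after 48 h at 37 °C was determined by CellTiter-Glo luminescence and expressed as % activity.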
KB-V1 MDR tox = qHTS assay for MDR1-selective chemotherapeutics: Primary screen using the drug-selected MDR subline cells KB-V1; KB-V1 MDR cells viability, CellTiter-Glo, 72 h; Potency, µM (highest dose often 46.1 µM), usual class: cytotoxic; hit rate 3.4% among 400,000; further: on the % scale 0 is the no-effect control and ±100 the full control effect; nearly all actives have a fitted effect of over 60% in size
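Cytotoxicity toward P-gp-expressing KB-V1 cells was determined as loss of CellTiter-Glo luminescence after 72 h at 37 degrees C. Compounds were tested in quantitative HTS format across a concentration range, with curves fitted to normalized data.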
KB-3-1 cytotox = qHTS assay for MDR1-selective chemotherapeutics: Primary screen using the parental adenocarcinoma cell KB-3-1. KB-3-1 viability, CellTiter-Glo ATP luminescence, 72 h. Potency, µM (doses to about 46.1 µM), most hits filed as cytotoxic. hit rate 1.4% among 400,000; further: on the % scale 0 is the no-effect control and ±100 the full control effect; nearly all actives have a fitted effect of over 60% in size
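KB-3-1 parental drug-naive adenocarcinoma cells in DMEM/10% FBS, incubated 72 h at 37 C with pin-transferred compounds across a concentration series. Viability by CellTiter-Glo luminescence; concentration-response curves fitted after normalization.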
SW480 rereplic = A quantitative high throughput screen for small molecules that induce DNA re-replication in SW480 colon adenocarcinoma cells; SW480 DNA re-replication, Hoechst DNA content imaging, 48 h; Potency, µM (highest dose often 46.1 µM), for the others: top-dose re-replication activation, hits mostly activators; hit rate 1.8% among 340,000; AID 624297, 2012; further: % of control where 0% means no effect; nearly all actives have a fitted effect of over 55% in size
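DNA re-replication was detected as more nuclei of elevated Hoechst intensity after 48 hr exposure to compound (23 nL pinned per well of 250 cells).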
MCF10A rereplic = A quantitative high throughput screen for small molecules that induce DNA re-replication in MCF 10a normal breast cells; MCF 10A DNA re-replication, Hoechst nuclear intensity, 48 h; Potency, µM (doses to about 46.1 µM), without a hit: at the highest dose activity, positive = re-replication, actives largely listed as activators; hit rate 2.9% among 350,000; AID 624296, 2012; further: % of control where 0% means no effect; nearly all actives have a fitted effect of over 50% in size
HT1080-NT tox = qHTS for induction of synthetic lethality in tumor cells producing 2HG: qHTS for the HT-1080-NT fibrosarcoma cell line; Potency, µM (top dose mostly 46.1 µM), inactives show at the highest dose activity, negative = less viability, actives largely listed as cytotoxic; hit rate 1.6% among 360,000; HT-1080-NT fibrosarcoma viability, CellTiter-Glo ATP luminescence, 48 h;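 further: NT is the 2HG producing partner of a matched IDH1 knockdown line; 0% = DMSO-treated cells and -100% = media-only wells without cells; nearly all actives have a fitted effect of over 55% in size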
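750 cells/well, RPMI + 5% FBS; 2 h settle, compound pin-transfer, 48 h at 37 degrees C. CellTiter-Glo 10 min RT, luminescence. Normalized to DMSO and media-only wells.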
The depositor's hits bear a star; i = inactive; u = inconclusive; x = no result given; [ ] = another dose, or the depositor's remark. An excerpt weighted towards active compounds, which were near 8% of everything screened. The call rests on the fitted dose curve; in most records, active means well fitted curve in the direction sought with a large enough effect; inconclusive means small, poorly fitted or top-dose-only effect, or another doubt; inactive means no such curve, though single readings can be large; an effect the other way counts as inactive or inconclusive. Potency means the concentration at half of the fitted maximal effect.

SMILES	HT1080 IDH1KD tx	KB-V1 MDR tox	KB-3-1 cytotox	SW480 rereplic	MCF10A rereplic	HT1080-NT tox
O=C(O)CSc1cc(NS(=O)(=O)c2ccc(Cl)cc2)c2ccccc2c1O	26µM*	u	u	u	23µM*	u
COc1cccc(N(CC(=O)NCCSc2ccc(Cl)cc2)S(C)(=O)=O)c1	-2%	16µM*	i	5%	-1%	-7%
O=c1cc(-c2ccccc2)[nH]c2ccc(F)cc12	2.3µM*	u	1.2µM*	1.6µM*	2.1µM*	u
COc1ccc(Cl)cc1-c1nc(N)nc(NC2CCCCC2)n1	0%	18µM*	i	-4%	0%	-1%
CCCOc1ccc(C(=O)CCC(=O)OCC(=O)Nc2cccc(S(N)(=O)=O)c2)cc1	-1%	i	i	7%	-2%	-8%
CCCC(=O)N1c2ncnn2C2(CCCCC2)[C@@H]2CCCC[C@@H]21	x	i	i	x	x	x
COc1cc(NC(=O)CCC2CCCC2)cc(-n2cnnn2)c1	15%	21µM*	i	-7%	-6%	-5%
COc1ccc(CN2CCN(C(=O)CCC(=O)c3ccc(C)s3)CC2)cc1OC	12%	4.1µM*	i	-3%	11%	11%
CCCOc1ccccc1NC(=O)/C=C/C(N)=O	10µM*	i	i	13µM*	4.5µM*	u
COc1c(O)cc(O)c2c(=O)cc(-c3ccccc3)oc12	-6%	u	i	-4%	16µM*	-10%
CN(C)CCCNc1cc(-c2ccccc2)nc2cc(-c3cccc(F)c3)nn12	u	u	u	u	21µM*	u
O=C1C2C(C(=O)N1/N=C/c1ccc(N3CCCCC3)o1)C1C=CC2C12CC2 (stereo not given)	11%	u	u	u	18µM*	9%
NC(=O)COC(=O)[C@H](Cc1c[nH]c2ccccc12)NC(=O)c1ccc(F)cc1	-2%	i	u	0%	u	4%
COCCNc1nc2c(c(=O)n(Cc3ccc(OC)cc3)c(=O)n2C)n1C	3%	i	i	-5%	5%	5%
O=C(CCS(=O)(=O)Cc1ccccc1)Nc1nncs1	0%	i	i	21µM*	u	-14%
Cc1cc(C(=O)OCC(=O)NC2CCCCC2)c(C)o1	9%	i	i	-2%	0%	11%
COC(=O)c1cc(C)nc2c1c(=O)nc(SCc1cccc(C(F)(F)F)c1)n2C1CC1	x	i	i	x	x	x
COc1ccccc1-n1nnnc1SCC(=O)Nc1ccccn1	7%	16µM*	i	0%	10%	6%
COc1ccc(CNCCC(c2ccccc2)c2ccc(OC(C)C)cc2)cc1OC (stereo not given)	18µM*	u	u	u	u	21µM*
COc1ccc(CNc2oc(COc3ccccc3)nc2C#N)cc1	-20%	18µM*	i	17%	3%	-13%
COc1cccc(NC(=O)COc2cc(O)c3c(c2)OC(C)(C)CC3=O)c1	-6%	u	i	-1%	-3%	-2%
CCOc1ccc(NS(=O)(=O)c2ccc(OCC)c3ncccc23)cc1	10µM*	13µM*	u	21µM*	u	11µM*
CCCCC(O)(CCCC)C(=O)NN(C(=O)OC)c1ccccc1	14%	i	i	0%	2%	1%
Cc1ccc(-c2nc3cc(C(C)C)ccc3o2)cc1NC(=O)c1cc2ccccc2o1	x	i	i	x	x	x
Nc1ncnc2c1ncn2C1C=C(CO)C(O)C1O (stereo not given)	u	u	8.2µM*	u	u	u
SMILES	HT1080 IDH1KD tx	KB-V1 MDR tox	KB-3-1 cytotox	SW480 rereplic	MCF10A rereplic	HT1080-NT tox
CC(C)C[C@H]1CNC(=S)N1C[C@H]1CCCN1C[C@H](Cc1ccc(O)cc1)N1C[C@H](Cc2ccc(O)cc2)N(CC2CCCCCC2)C1=S	13µM*	u	u	x	x	12µM*
Cc1ccc(-c2cc(=O)c3cc(F)ccc3[nH]2)cc1	-16%	u	u	0%	u	-25%
CCOC(=O)c1c(C)[nH]c(C)c1S(=O)(=O)N1CCN(c2cccc(C)c2)C(C)C1 (stereo not given)	-8%	i	i	-2%	5%	5%
CC(=O)N1CCc2c(sc(NC(=O)c3ccc([N+](=O)[O-])o3)c2C(N)=O)C1	5.8µM*	i	i	x	x	6.5µM*
COc1ccc2c(c1)[nH]c1c(=O)n(CC3CCCO3)cnc12 (stereo not given)	5%	21µM*	i	1%	-5%	6%
Cc1ccccc1C(=O)N1CCC(c2nc3ccccc3s2)CC1	x	u	i	x	x	x
CCN(CC)c1ccc(/C=C/c2cc(-c3ccccc3)c3ccccc3n2)cc1	-21%	i	i	15µM*	u	-2%
O=C(CSc1nc(C2CCCCC2)n(-c2ccccc2)n1)NCC(F)(F)F	5%	8.2µM*	i	6%	18%	3%
Cn1c(=O)n(CC(=O)NCC2CCCO2)c(=O)c2c3c(sc21)CCCC3 (stereo not given)	-1%	i	i	u	-4%	13%
CC(C)(C)c1cc(NCCCn2ccnc2)n2ncc(-c3ccc(Cl)cc3)c2n1	10µM*	u	i	u	u	10µM*
O=C(NCCc1ccccc1)c1cc(-c2ccccc2)c(N2CCOCC2)s1	-11%	i	i	1%	u	0%
Cc1nn(Cc2ccccc2Cl)c(C)c1NC(=O)c1cc(-c2ccc(F)cc2)on1	-2%	i	i	-4%	4.1µM*	7%
Cc1cccc(Cn2c(SCc3ccc(C(=O)NCc4ccccc4F)cc3)nc3ccncc32)c1	x	i	i	x	x	x
Cc1ccc(N(CC(=O)NCCc2ccc(Cl)cc2)S(=O)(=O)N(C)C)cc1	x	i	i	x	x	x
COC(=O)c1ccc(COc2ccc(/C=N/Nc3nc(C)cc(=O)[nH]3)cc2)cc1	20%	i	i	u	-4%	1%
O=C(O)CCc1cccc2ccccc12	x	i	i	x	x	x
CN(C)CCCNS(=O)(=O)c1ccc(NC2CCCCCC2)c([N+](=O)[O-])c1	u	u	18µM*	u	u	u
CSCCC(NC(=O)OCc1ccccc1)C(=O)NCc1cccnc1 (stereo not given)	15%	i	i	2%	10%	8%
CN1CCc2c(n(CC(O)CNCc3ccccc3)c3ccccc23)C1=O (stereo not given)	u	i	i	4%	1%	u
O=C(Nc1ccc(-c2nc3ncccc3o2)cc1)c1ccc([N+](=O)[O-])o1	u	i	u	2.3µM*	2.9µM*	u
O=C(CSCc1cccc(F)c1)N1CCN(c2ccccc2)CC1	-7%	21µM*	i	0%	-1%	3%
COCCCN1C(=O)C(CC(=O)NC(c2ccccc2)c2ccccc2)CC(C(=O)N2CCCCCC2)=C1C (stereo not given)	1%	u	i	x	x	17%
